# Measured values as given in PubChem BioAssay AID504373 (National Center for Advancing Translational Sciences (NCATS), 2011).
# Where “and” joins values, the source holds several entries; their conditions need not be identical. Equal entries are not always repeated. Inconclusive results are not listed. More than one record can exist for a structure, and the calls need not agree. Calls of active or inactive are those of the source.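 Rule for the calls: active = fewer circulating green fluorescent tagged thrombocytes in treated fish, with no visible harm to the embryos; inconclusive = compound visibly harmful to the embryos; inactive = no drop in circulating tagged thrombocytes.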
# Assay: qHTS Assay for Compounds Blocking the Interaction Between CBF-beta and RUNX1 for the Treatment of Acute Myeloid Leukemia: Zebrafish assay for Hematopoiesis, SAR for Probe
# Conditions: GFP-cd41 zebrafish embryos, microscopy, 5 days, at 10 uM, stronger effect = lower value
# Excerpt: NIH Chemical Genomics Center [NCGC] NIH Molecular Libraries Probe Production centers Network [MLPCN] MLPCN Grant: X01MH083259-01 Assay Submitter (PI): Paul Liu NCGC Assay Overview: Core Binding Factor (CBF) abnormalities are associated with 20-25% of all acute myeloid leukemias (AML), of which 5-10% are further sub classified as acute myelomonocytic leukemia with eosinophilia, also known as M4Eo in the FAB classification scheme. This subtype of leukemia is usually associated with chromosome 16 inversion (p13:q22). Chromosome 16 inversion results in formation of the fusion oncogene CBFB-MYH11, which encodes the fusion protein CBF-beta-SMMHC. […] It has been hypothesized that the interference of CBF-beta and RUNX1 binding could have therapeutic implications for patients with CBF mediated leukemias. We developed a CBF-beta and RUNX1 binding assay in AlphaScreenTM format and optimized it for high throughput screening to search for inhibitors. The goal of this project is to screen MLPCN's compound collection (MLSMR) for identifying the inhibitors of the interaction between CBF-beta and RUNX1 proteins as research probes. If these probes work well in the animal models, the ultimate goal of this project is to development a new drug treatment for this disease. […] These fish contain a genomic modulation where GFP has been fused to cd41, a marker for thrombocytes, and thus circulating thrombocytes can be easily imaged in anesthetized fish.
# Assay protocol: GFP-cd41 zebrafish were kindly provided by the Liu lab. Zebrafish embryos were incubated with compound (<0.1% DMSO final) at 48 hours post fertilization, for 5 days. Embryos were manually scored under a microscope with GFP illumination for circulating GFP-tagged thrombocytes. Keywords: MLSMR, MLPCN, NIH Roadmap, qHTS, NCGC, Core binding factor, CBF, CBF-beta, Acute myeloid leukemia
row,Compound,fish with circulating GFP thrombocytes
1,NCCCC(=O)Nc1ccc(Cl)cc1C(=O)c1ccc[nH]1,93.3%
2,CN(C)CC(=O)Nc1ccc(Cl)cc1C(=O)c1ccc[nH]1,70%

# Same assay, conditions: GFP-cd41 zebrafish embryos, microscopy, 5 days, at 25 µM, stronger effect = lower value
row,Compound,fish with circulating GFP thrombocytes
1,C[C@H](N)C(=O)Nc1ccc(Cl)cc1C(=O)c1ccc[nH]1,100% (inactive)
2,NCCCC(=O)Nc1ccc(Cl)cc1C(=O)c1ccc[nH]1,100% (inactive)
3,N[C@@H](Cc1ccccc1)C(=O)Nc1ccc(Cl)cc1C(=O)c1ccc[nH]1,100% (inactive)
4,CC(C)(N)C(=O)Nc1ccc(Cl)cc1C(=O)c1ccc[nH]1,100% (inactive)
5,CN(C)CC(=O)Nc1ccc(Cl)cc1C(=O)c1ccc[nH]1,59.4% (active)
6,NCCC(=O)Nc1ccc(Cl)cc1C(=O)c1ccc[nH]1,100% (inactive)
7,CC(=O)Nc1ccc(Cl)cc1C(=O)c1ccc[nH]1,70.8% (active) and 100% (inactive)
8,N[C@H](C(=O)Nc1ccc(Cl)cc1C(=O)c1ccc[nH]1)c1ccccc1,100% (inactive)
9,N[C@@H](CCC(=O)O)C(=O)Nc1ccc(Cl)cc1C(=O)c1ccc[nH]1,100% (inactive)
10,N[C@H](Cc1ccccc1)C(=O)Nc1ccc(Cl)cc1C(=O)c1ccc[nH]1,100% (inactive)
11,O=C(c1ccc[nH]1)c1cc(Cl)ccc1NC(=O)[C@@H]1CCCN1,100% (inactive)
12,CC(C)[C@H](N)C(=O)Nc1ccc(Cl)cc1C(=O)c1ccc[nH]1,100% (inactive)
13,Nc1ccc(Cl)cc1C(=O)c1ccc[nH]1,83.3% (active)
14,NC(=O)C[C@H](N)C(=O)Nc1ccc(Cl)cc1C(=O)c1ccc[nH]1,100% (inactive)
15,CNCC(=O)Nc1ccc(Cl)cc1C(=O)c1ccc[nH]1,100% (inactive)
16,NCCCC[C@H](N)C(=O)Nc1ccc(Cl)cc1C(=O)c1ccc[nH]1,100% (inactive)
17,C[C@@H](N)C(=O)Nc1ccc(Cl)cc1C(=O)c1ccc[nH]1,100% (inactive)
18,N[C@@H](CC(=O)O)C(=O)Nc1ccc(Cl)cc1C(=O)c1ccc[nH]1,100% (inactive)
19,CCC(=O)Nc1ccc(Cl)cc1C(=O)c1ccc[nH]1,100% (inactive)
20,CNCc1nc(-c2ccc[nH]2)c2cc(Cl)ccc2n1,100% (inactive)
21,NC(N)=NCCC[C@H](N)C(=O)Nc1ccc(Cl)cc1C(=O)c1ccc[nH]1,100% (inactive)
22,NCC(=O)Nc1ccc(Cl)cc1C(=O)c1ccc[nH]1,100% (inactive)

# Same assay, conditions: GFP-cd41 zebrafish embryos, microscopy, 5 days, at 50 uM, stronger effect = lower value
row,Compound,fish with circulating GFP thrombocytes
1,CC(=O)Nc1ccc(Cl)cc1C(=O)c1ccc[nH]1,66.7%
2,Nc1ccc(Cl)cc1C(=O)c1ccc[nH]1,70.8%
